Assay [1] in a line: NCI Yeast Anticancer Drug Screen. Data for the rad50 strain (AID 155).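 Note: 0% = growth of vehicle-only cultures of the same strain.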 To be noted: S. cerevisiae rad50 strain growth inhibition, active compounds read high. Summed up:
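Readout: growth inhibition relative to vehicle-treated cultures. Compound exposure was carried out in a genetically defined yeast strain deficient in DNA damage repair.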

Assay [2] is described as follows: NCI Yeast Anticancer Drug Screen. Data for the mec2-1 strain (AID 157). To be noted: S. cerevisiae mec2-1 strain, active compounds read high. Summed up: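 Mutant yeast (mec2-1) grown with compound; growth inhibition relative to vehicle control reported.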
Assay [3] is described as follows: NCI Yeast Anticancer Drug Screen. Data for the sgs1 mgt1 strain (AID 161).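 Note: 0% = growth of cultures given vehicle only.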 The conditions noted are these: S. cerevisiae sgs1 mgt1 strain, active compounds read high. Summed up:
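Percent growth inhibition was derived by comparing compound-exposed mutant yeast with vehicle-exposed cultures. The strain carries alterations in DNA damage repair.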

The nature of assay [4]: NCI Yeast Anticancer Drug Screen. Data for the cln2 rad14 strain (AID 165).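 Note: 0% = growth equal to vehicle treated cultures.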 The conditions noted are these: S. cerevisiae cln2 rad14 strain, active compounds read high. Summed up:
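Readout is yeast growth inhibition versus vehicle-treated controls, using a strain with cln2 and rad14 alterations exposed to compound.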

Assay [5] can be described thus: NCI Yeast Anticancer Drug Screen. Data for the mlh1 rad18 strain (AID 175). To be noted: S. cerevisiae mlh1 rad18 strain growth inhibition, active compounds read high. Summed up: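 Genetically defined yeast (DNA repair-deficient) exposed to compounds; growth inhibition determined relative to vehicle.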
Assay [6] is described as follows: NCI Yeast Anticancer Drug Screen. Data for the bub3 strain (AID 167). The conditions noted are these: S. cerevisiae bub3 mutant strain, active compounds read high. Summed up:
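Readout: yeast growth inhibition, expressed relative to vehicle-only wells. The test organism is a mutant strain from a panel with lesions in DNA repair or checkpoint genes.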

The mark [7] stands for this setting: at 5.0 µM (retest, dose inferred, filed as 0.5).
[8] abbreviates: at 50.0 µM (retest, dose inferred, filed as 5.0).

The panel holds about 79,000 compounds, 15% with a hit somewhere; the sample as a whole holds those more often. A number with no mark means an inactive call. Active and inactive are the calls of the source. Cut-off read from the data, not from the text of the source: active = growth inhibition above about 70%; inactive = the rest.

As to `COC(CC[P+](c1ccccc1)(c1ccccc1)c1ccccc1)(C(=O)c1ccccc1)c1ccccc1` (stereo unspecified), the growth inhibition in assay [1] (setting [7]) was 91% (active); in assay [1] (setting [8]), 99% (active); in assay [1] (at 50.0 µM), 98.7% (active); in assay [2] (setting [7]), 97% (active); in assay [2] (setting [8]) it was 99% (active); in assay [2] (at 50.0 µM), 99.7% (active). For the same compound, the growth inhibition in assay [3] (setting [7]) was 88% (active); in assay [3] (setting [8]) it was 99% (active); in assay [3] (at 50.0 µM), 99.8% (active); in assay [4] (setting [7]) it was 90% (active); in assay [4] (setting [8]), 99% (active); in assay [4] (at 50.0 µM), 98.8% (active). Further, the figures for the growth inhibition in assay [5] (setting [7]), in assay [5] (setting [8]) and in assay [5] (at 50.0 µM) were 92% (active), 100% (active) and 99.5% (active), respectively.
In the case of `COC(=O)c1ccccc1C=C(c1ccc([N+](=O)[O-])cc1)c1ccc([N+](=O)[O-])cc1`, the growth inhibition was 4% in assay [1] (setting [7]); 94% (active) in assay [1] (setting [8]); 93.2% (active) in assay [1] (at 50.0 µM); -2% in assay [2] (setting [7]); 99% (active) in assay [2] (setting [8]); 95.8% (active) in assay [2] (at 50.0 µM). Moreover, the growth inhibition is -11% in assay [4] (setting [7]); 97% (active) in assay [4] (setting [8]); 95.1% (active) in assay [4] (at 50.0 µM); -2% in assay [6] (setting [7]); 98% (active) in assay [6] (setting [8]); 94.6% (active) in assay [6] (at 50.0 µM). For the same compound, the results for the growth inhibition in assay [5] (setting [7]), in assay [5] (setting [8]) and in assay [5] (at 50.0 µM) were 28%, 97% (active) and 96% (active), respectively.
Turning to `OC1CCN(c2c3ccccc3nc3ccccc23)CC1`, the growth inhibition was 21% in assay [1] (setting [7]); 85% (active) in assay [1] (setting [8]); 12.2% in assay [1] (at 50.0 µM); 7% in assay [2] (setting [7]); 67% in assay [2] (setting [8]); 11.4% in assay [2] (at 50.0 µM). In addition, the growth inhibition in assay [3] (setting [7]) is 32%; in assay [3] (setting [8]) it was 94% (active); in assay [3] (at 50.0 µM), 2.65%; in assay [4] (setting [7]), 24%; in assay [4] (setting [8]), 23%; in assay [4] (at 50.0 µM) it was 37.4%. Besides, the growth inhibition was 1% in assay [6] (setting [7]); 19% in assay [6] (setting [8]); 5.55% in assay [6] (at 50.0 µM); 8% in assay [5] (setting [7]); 81% (active) in assay [5] (setting [8]); 15% in assay [5] (at 50.0 µM).
`C=CCc1cc(C(=O)OCC)cc(OC)c1O`: the growth inhibition in assay [1] (setting [7]) was 78% (active); in assay [1] (setting [8]), 97% (active); in assay [1] (at 50.0 µM), 5.15%; in assay [2] (setting [7]), 22%; in assay [2] (setting [8]), 98% (active); in assay [2] (at 50.0 µM) it was -1.1%. The growth inhibition was 34% in assay [3] (setting [7]); 91% (active) in assay [3] (setting [8]); 3.9% in assay [3] (at 50.0 µM); 20% in assay [4] (setting [7]); 95% (active) in assay [4] (setting [8]); -23.4% in assay [4] (at 50.0 µM). Moreover, the growth inhibition in assay [5] (setting [7]) was 44%; in assay [5] (setting [8]), 97% (active); in assay [5] (at 50.0 µM), -0.35%.
With `COc1ccc(N=NN(C)C)cc1`, the growth inhibition was -13% in assay [1] (setting [7]); 65% in assay [1] (setting [8]); 97% (active) in assay [1] (at 50.0 µM); 13% in assay [2] (setting [7]); 28% in assay [2] (setting [8]); 70.3% (active) in assay [2] (at 50.0 µM). Besides, the growth inhibition in assay [4] (setting [7]) was -42%; in assay [4] (setting [8]) it was 26%; in assay [4] (at 50.0 µM), 76.5% (active); in assay [6] (setting [7]) it was -12%; in assay [6] (setting [8]), 50%; in assay [6] (at 50.0 µM), 72% (active). Further, the growth inhibition is 17% in assay [5] (setting [7]), 92% (active) in assay [5] (setting [8]) and 94.6% (active) in assay [5] (at 50.0 µM).
For `COc1ccc2c(c1OC)OCC2C` (stereo unspecified), the growth inhibition in assay [1] (setting [7]) was 3%; in assay [1] (setting [8]), 68%; in assay [1] (at 50.0 µM), 86.5% (active); in assay [2] (setting [7]), 0%; in assay [2] (setting [8]), 38%; in assay [2] (at 50.0 µM), 71% (active). Moreover, the growth inhibition in assay [4] (setting [7]) was -4%; in assay [4] (setting [8]) it was 57%; in assay [4] (at 50.0 µM) it was 57.4%; in assay [6] (setting [7]) it was 2%; in assay [6] (setting [8]), 71% (active); in assay [6] (at 50.0 µM), 87.1% (active). Also, the growth inhibition in assay [5] (setting [7]) was -4%; in assay [5] (setting [8]), 67%; in assay [5] (at 50.0 µM), 43.2%.
For the compound `O=C1C=CC(=O)c2c1cc1ccccc1c2O`, the growth inhibition in assay [1] (setting [7]) was 19%; in assay [1] (setting [8]), 97% (active); in assay [1] (at 50.0 µM), 4.45%; in assay [2] (setting [7]) it was 15%; in assay [2] (setting [8]), 99% (active); in assay [2] (at 50.0 µM) it was -10.8%. Further, the growth inhibition is 6% in assay [3] (setting [7]); 98% (active) in assay [3] (setting [8]); 1.4% in assay [3] (at 50.0 µM); 6% in assay [4] (setting [7]); 44% in assay [4] (setting [8]); 27.4% in assay [4] (at 50.0 µM). Moreover, the growth inhibition in assay [6] (setting [7]) was 22%; in assay [6] (setting [8]), 96% (active); in assay [6] (at 50.0 µM) it was -5.75%; in assay [5] (setting [7]), 19%; in assay [5] (setting [8]), 97% (active); in assay [5] (at 50.0 µM) it was 30.6%.
As for `CCCCCCNC(=S)N/N=C(\C)c1ccccn1`, the growth inhibition in assay [1] (setting [7]) was 72% (active); in assay [1] (setting [8]) it was 99% (active); in assay [1] (at 50.0 µM) it was 76.3% (active); in assay [2] (setting [7]) it was 86% (active); in assay [2] (setting [8]), 99% (active); in assay [2] (at 50.0 µM), 85.7% (active). In addition, the growth inhibition was 63% in assay [3] (setting [7]); 99% (active) in assay [3] (setting [8]); 90% (active) in assay [3] (at 50.0 µM); 90% (active) in assay [4] (setting [7]); 95% (active) in assay [4] (setting [8]); 90.3% (active) in assay [4] (at 50.0 µM). Further, the growth inhibition in assay [5] (setting [7]) is 97% (active); in assay [5] (setting [8]) it was 93% (active); in assay [5] (at 50.0 µM), 91.2% (active).
Consider `O=c1c2ccccc2sc2c1c(N(CCO)CCO)cc1ccccc12`, for which the growth inhibition in assay [1] (setting [7]) was 45%; in assay [1] (setting [8]) it was 94% (active); in assay [1] (at 50.0 µM), 97.5% (active); in assay [2] (setting [7]), 6%; in assay [2] (setting [8]), 94% (active); in assay [2] (at 50.0 µM), 95.8% (active). The growth inhibition in assay [3] (setting [7]) was 12%; in assay [3] (setting [8]), 93% (active); in assay [3] (at 50.0 µM) it was 97.9% (active); in assay [4] (setting [7]), -7%; in assay [4] (setting [8]), 78% (active); in assay [4] (at 50.0 µM), 96.2% (active). Also, the growth inhibition was 19% in assay [5] (setting [7]), 95% (active) in assay [5] (setting [8]) and 97.6% (active) in assay [5] (at 50.0 µM).
Take `CC(=O)Nc1ccc2c(c1)C(S)c1ccccc1-2` (stereo unspecified): the growth inhibition in assay [1] (setting [7]) was -5%; in assay [1] (setting [8]), 32%; in assay [1] (at 50.0 µM) it was 52%; in assay [2] (setting [7]), 9%; in assay [2] (setting [8]) it was 27%; in assay [2] (at 50.0 µM), 31.7%. The growth inhibition in assay [4] (setting [7]) is -70%; in assay [4] (setting [8]) it was 18%; in assay [4] (at 50.0 µM), 33.2%; in assay [6] (setting [7]), -1%; in assay [6] (setting [8]), -60%; in assay [6] (at 50.0 µM), 49.4%. Besides, the growth inhibition in assay [5] (setting [7]) was -2%; in assay [5] (setting [8]) it was 71% (active); in assay [5] (at 50.0 µM), 37.2%.
